In paper PMC5540273 (PLoS ONE, 2017):

Tested on: KIT-autoinhibited
Conditions: concentration: 1 μM, replicates: in singlicate; n = 1
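Note: KINOMEscan kinase panel screen.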

Compound | %Inh [%]
Clc1ccc(-c2nn3ncccc3c2-c2ccnc(Nc3ccc4c(c3)OCCO4)n2)cc1 [GW829116] | 36
Cc1ccc(F)c(C(=O)Nc2cccc(-c3nn4ccccc4c3-c3ccnc(Nc4cccc(F)c4)n3)c2)c1F [GSK361061] | 2
CNC(=O)c1ccccc1Nc1nc(Nc2ccc(N3CCOCC3)cc2)ncc1Cl.Cl [GSK1576028] | 10
Cc1cccc(Nc2nc(N[C@H]3CCNC3)ncc2C(N)=O)c1.Cl [GSK2197149] | 0
CCn1c(-c2nonc2N)nc2c(C#CC(C)(C)O)nc(OC[C@H](N)c3ccccc3)cc21 [GSK943949] | 4
COc1cc(Nc2ncc3c(C)nc(-c4cc5ccccc5[nH]4)n3n2)cc(OC)c1OC [GW869516] | 22
Cl.NC(=O)c1cccc(Nc2nccc(Nc3ccc(Oc4c(Cl)cccc4Cl)c(Cl)c3)n2)c1 [GW659009] | 0
Cl.c1ccc(-c2ccc3c(Nc4ccc5[nH]ccc5c4)ccnc3c2)nc1 [GW440138] | 1
CN1CCN(CCCNc2nccc(-c3c(-c4ccc(F)cc4)nn4cc(C(F)(F)F)ccc34)n2)CC1 [GW621581] | 0
O=C(Nc1n[nH]c2cc(-c3ccoc3)ccc12)C1CC1 [SB-738481] | 8
COc1cccc(C2=C(Nc3ccc(Cl)c(C(=O)O)c3)C(=O)NC2=O)c1 [SB-390769] | 0
COc1cccc(-c2ccc3c(NC(=O)C4CC4)n[nH]c3n2)c1 [SB-710903] | 0
COc1cccc(NC(=O)NC2CCN(c3ccnc(Nc4cc(OC)c(OC)c(OC)c4)n3)C2)c1 (stereo not shown) [GSK1379763] | 17
